Out of some 360,000 compounds screened, about 11,000 (3.1%) were called active. Entries that show only a call come without a potency. About 4% were inconclusive and are not listed. Calls follow the shape of the dose curve; as a rule, active = well fitted inhibition curve with a large enough effect; inconclusive = small, poorly fitted or top-dose-only effect; inactive = no such curve, though single readings can be large or run the other way. This excerpt belongs to a sample that is enriched for actives.
Target: Schistosoma mansoni thioredoxin glutathione reductase (TGR) (UniProt Q962Y6)
Assay: qHTS Assay for the Inhibitors of Schistosoma Mansoni Peroxiredoxins; also: nearly all actives have a fitted effect of over 60% in size
Details: purified TGR, DTNB reduction, TNB absorbance 405 nm; series mostly up to 114 µM
From the text: Schistosomiasis is a major neglected tropical disease that currently affects over 200 million. It is caused by different species of flatworms, such as Schistosoma mansoni. Over the last century, drugs to treat the disease have evolved from potassium antimonyl tartrate, artemisinin, oxamniquine, to praziquantel, with praziquantel remaining the universally-used single drug of choice over the past three decades. However, transmission rates have changed little with praziquantel, and there is evidence for the development of drug resistant parasites. Because there is currently no suitable alternative therapy available, there is an urgent need to identify new targets and drugs for schistosomiasis treatment. Thioredoxin glutathione reductase (TGR), one uniquely positioned S. mansoni enzyme, has been identified as a major component of the worms' distinct and compressed antioxidant "firewall". TGR is a multifunctional enzyme that catalyzes the interconversion between reduced and oxidized forms of both glutathione (GSH) and thioredoxins, thus making it an attractive new antiparasitic target. Recently, a quantitative high-throughput screen of the NIH Molecular Libraries Small Molecule Repository (MLSMR, ~71K at the time of the screen in 2007) was performed using an assay that targeted both TGR and peroxiredoxin2 (Prx2, an H2O2-reducing enzymatic component of the S. mansoni redox "firewall") by following the decrease of NADPH fluorescence. […] Additional mechanistic link between exogenous NO donation and parasitic injury for the oxadiazole-2-oxide class of compounds was also expanded and better defined. Although the screen addressed both TGR and Prx2, the assay required post-screen target deconvolution for further characterization of the actives. In addition, the fluorescence assay was also subject to fluorescence interference from compound library members. We have developed a 1536-well-based kinetic HTS assay to address TGR alone. The assay followed the reduction of 5, 5'-dithiobis (2-nitrobenzoic acid) (DTNB) (Ellman's reagent) by NADPH and measured the increase in absorbance at 412 nm of the reaction product, TNB. […] This assay format can be used to screen the current MLSMR collection (with >300K compounds available) to find novel TGR inhibitors. Furoxan is a good choice to serve as a positive control in the primary HTS assay.
Three microliters of reagents (100 uM NADPH and 20 nM TGR or 100 uM NADPH as no-enzyme control) were dispensed into 1,536-well black clear-bottomed plates. Compounds (23 nL) were transferred via Kalypsys pin tool equipped with 1536-pin array (10 nL slotted pins, V&P Scientific, San Diego, CA). The plates were then be incubated for 15 min at room temperature, and 1 uL aliquot of 500 uM NADPH were added, immediately followed by a 1 uL aliquot of 15 mM DTNB to start the reaction. The plate was transferred to a ViewLux high-throughput CCD imager (Perkin-Elmer, Wellesley, MA) where kinetic measurements of the TNB absorbance were acquired using a 405 excitation filter. Throughout the screen, reagent bottles and all liquid lines were made light-tight to minimize reagent degradation. All screening operations were performed on a fully integrated robotic system (Kalypsys, San Diego, CA) containing one RX-130 and two RX-90 anthropomorphic robotic arms (Staubli, Duncan, SC). Library plates were screened starting from the lowest and proceeding to the highest concentration, and a "double-dipping" step of the highest concentration was required to access higher concentrations of compounds. Vehicle-only plates, with DMSO being pin-transferred to the entire column 5-48 compound area, were inserted uniformly at the beginning and the end of each library in order to monitor for and record any shifts in the background, which can be affected by reagent dispensers or loss in enzyme activity overtime. […]
Potency is read from the fitted curve at half-maximal effect.

SMILES	Potency
CCOC(=O)c1ccc2c(c1)N(Cc1cccc(OC)c1)C(=O)c1ccccc1S2(=O)=O	inactive
O=C(NCc1ccco1)/C(=C/c1ccco1)NC(=O)c1ccccc1	39.8 µM (active)
COc1ccc(-c2[nH]c3c(c2-c2c(-n4cccc4)n(C)c(=O)n(C)c2=O)c(=O)n(C)c(=O)n3C)cc1	inactive
COC(=O)c1ccc(NC(=O)c2cc(S(=O)(=O)N3CCC(C)CC3)cn2C)cc1	inactive
CC(C)N(Cc1nnc(-c2ccccc2Br)o1)C(=O)c1cc(Cl)nc2ccccc12	inactive
COc1ccc(CN(C)C(=O)c2cc(-c3ccc(C)cc3C)nc3ccccc23)c(OC)c1OC	inactive
COc1ccc(OCC(=O)Nc2nnc(-c3ccco3)s2)cc1	28.2 µM (active)
COc1ccc(-c2cc(NCc3ccc(F)cc3)n3cnnc3n2)cc1	inactive
Cc1cc(=O)[nH]c(N/N=C/c2c(C)nn(-c3ccccc3Cl)c2Cl)n1	inactive
Fc1ccc(-c2ccc(-c3nn4c(-c5ccco5)nnc4s3)o2)cc1	50.1 µM (active)
COc1ccc(N2CCN(S(=O)(=O)c3ccc(-c4coc(C)n4)cc3)CC2)cc1	inactive
CC1CCCN(S(=O)(=O)c2ccc(-c3ccc(=O)[nH]n3)o2)C1 (centres undefined)	28.2 µM (active)
Cc1cccc(N2CCN(C(=O)c3ccc(Nc4nc5ccccc5n5nnnc45)cc3)CC2)c1C	inactive
COc1ccc(OCCCC(=O)Nc2nnc(C3CCCO3)s2)cc1 (centres undefined)	inactive
Cc1cccc(NC(=O)COC(=O)CCc2ccccc2)c1C	inactive
CCOC(=O)N1CCc2c(sc3c2c(=O)n(-c2ccc(CC)cc2)c(=O)n3C)C1	inactive
O=C(CSc1nc2ccc(Nc3nc(N4CCOCC4)nc(N4CCOCC4)n3)cc2s1)NCc1ccco1	inactive
O=C(NC(=S)NC1CCSC1=O)c1ccccc1F (centres undefined)	inactive
O=C(NC1CCCC1)C(c1ccco1)N(C(=O)c1ccco1)c1ccc(F)cc1 (centres undefined)	inactive
CN(C)c1ccc(C(CNS(=O)(=O)c2cc(F)ccc2F)N2CCOCC2)cc1 (centres undefined)	44.7 µM (active)
N#Cc1ccccc1Cn1cnc2nc3c(cc2c1=O)CCCC3	inactive
O=C(NCc1ccco1)c1sc2cccc(F)c2c1Cl	39.8 µM (active)
O=C(CCc1cn(Cc2ccc(F)cc2)c2ccccc12)NC1CCCCC1	inactive
Cc1coc2c(O)cc3c(c12)OC1(N2CCCCC2)C(=O)NCCCC31 (centres undefined)	17.8 µM (active)
O=C(CCN1CCCCC1)NCC(=O)Nc1ccc(Br)cc1C(=O)c1ccccc1	inactive

SMILES	Potency
Cc1cccc(NC(=O)Cn2c(=O)n(CCC(C)C)c(=O)c3cccnc32)c1	inactive
CC(C)c1ccc(OCC(=O)N(Cc2ccc(N(C)C)cc2)C2CCS(=O)(=O)C2)cc1 (centres undefined)	inactive
CC(C)(C)c1ccc(C(=O)N2CCC(c3nc(-c4ccc(S(=O)(=O)N5CCCC5)cc4)no3)CC2)cc1	inactive
CCCC(NS(=O)(=O)c1ccc(OC)cc1)C(=O)O (centres undefined)	inactive
COC(=O)c1cc(C(=O)N(Cc2ccccc2)c2ccccn2)cc([N+](=O)[O-])c1	inactive
COc1ccc(-c2c3c(=O)n(C)c(=O)n(C)c3c3c(C)nc4ccccc4n23)cc1	inactive
O=C(CCS(=O)(=O)c1ccccc1)NC1CCCC1	inactive
Cc1ccc(N2CCN(S(=O)(=O)c3ccc(F)cc3)CC2)c(C)c1	inactive
N#CC1=C(N)Oc2c(ccc3cccnc23)C1c1ccncc1 (centres undefined)	inactive
O=C(CCl)N(Cc1cccc([N+](=O)[O-])c1)c1cccc(Cl)c1	2.51 µM (active)
COc1ccc(C(=O)CSc2c(C(C)C)cnc3c2c(=O)n(C)c(=O)n3C)cc1	inactive
CCc1nc2c(cnn2-c2ccc(C)cc2)c(=O)n1-c1ccc(C)cc1	inactive
CCOc1ccc(-n2c(SCC(=O)NCc3ccccc3)nc3n[nH]c(C)c3c2=N)cc1	inactive
CC1=C(C)C(=O)OC(C(C)C2CCC3C4CC=C5CC(OC6OC(COC7OC(CO)C(O)C(O)C7O)C(O)C(O)C6O)CC(O)C5(C)C4CCC23C)C1 (centres undefined)	inactive
Cc1nn(CC(=O)O)c(=O)c2cc3cc(F)ccc3n12	inactive
CCC(C)Nc1oc(-c2ccc(COc3ccc(Cl)cc3)o2)nc1C#N (centres undefined)	inactive
COc1ccc(Cn2c(C(=O)O)c(CNCCc3cccs3)c3ccc(OC)cc32)cc1	inactive
CCc1nn(CC(=O)Nc2cc(C)cc(C)c2)c(=O)c2cc3sccc3n12	inactive
CC(=O)N1CCN(CCN=CC2=C(O)CC(C)(C)CC2=O)CC1	28.2 µM (active)
O=C(Nc1ccc(Br)cc1)c1cc2nc(-c3ccccc3)cc(-c3ccccc3)n2n1	inactive
COc1ccccc1C(=O)N/C(=C/c1ccc2c(c1)OCO2)C(=O)Nc1cccc(C(=O)O)c1	inactive
CC(=O)C1=C(C)NC(=O)NC1c1ccc2c(c1)OCO2 (centres undefined)	inactive
Cc1ccc(-c2nc(CSCC(=O)NC3CCN(Cc4ccccc4)CC3)c(C)o2)cc1	inactive
Cc1ccccc1-n1c(C)cc(/C=C2\NC(=O)NC2=O)c1C	inactive
COc1ccc(/C=C/C(=O)NC(=S)N2CCCC(C(N)=O)C2)cc1 (centres undefined)	inactive

SMILES	Potency
Cc1cc(C(=O)OCC(=O)Nc2ccccc2Cl)c(C)o1	inactive
Cc1ccc(NC(=O)c2oc3ccccc3c2NC(=O)Cc2cccs2)cc1	inactive
O=C(CSc1nc(-c2ccco2)cc(C(F)(F)F)n1)N1CCc2ccccc2C1	11.2 µM (active)
O=C(NCC1COc2ccccc2O1)C1(c2ccccc2)CCCC1 (centres undefined)	inactive
O=C(NC1CCCCC1)c1ccc(-c2ccc(Cl)cc2)o1	35.5 µM (active)
COc1ccc(C(=O)C[n+]2ccc(C)cc2)cc1	inactive
Cc1ccc(Cn2c(C)c3cnn(CC(=O)NCc4ccccn4)c(=O)c3c2C)cc1	35.5 µM (active)
Cc1ccccc1OCc1nc2c3cnn(-c4ccccc4F)c3ncn2n1	inactive
O=C(O)CCS(=O)(=O)c1ccc(-c2ccccc2)cc1	inactive
CC(=O)N(Cc1cc(=O)[nH]c2ccccc12)c1ccc(C)cc1C	inactive
Cc1oc(-c2ccccc2F)nc1CN1CCC(C(=O)NCCc2ccc(Cl)cc2)CC1	inactive
C=CCC1(CC=C)CCCN1C(=O)CC1C(=O)NCCN1Cc1ccccc1OC (centres undefined)	inactive
CCOC(=O)c1c(C)n(S(=O)(=O)c2ccc(C)cc2C)c2ccc(NS(=O)(=O)c3ccc(C)cc3C)cc12	inactive
COc1cccc(C(C(=O)NC2CCCC2)N(C(=O)c2ccco2)c2cccc(C(C)=O)c2)c1OC (centres undefined)	inactive
Cc1ccc(/C=C/C(=O)Nc2cc(S(=O)(=O)N3CCCCCC3)ccc2OCC(F)(F)F)o1	inactive
COc1cc(-c2nc(S(=O)(=O)c3ccc(Cl)cc3)c(N(C)C)o2)cc(OC)c1OC	25.1 µM (active)
COC(=O)c1cccc(N2C(=O)C3C4C=CC(CC4)C3C2=O)c1 (centres undefined)	inactive
CCC1Oc2ccc(Cl)cc2N(CC(=O)O)C1=O (centres undefined)	inactive
COc1ccc(NC(=O)CCc2nnc3n(CC(C)C)c(=O)c4ccccc4n23)cc1OC	inactive
Cc1cccc(-c2nnc(SCC(=O)N3CCCc4ccccc43)o2)c1	inactive
CCc1ccc(S(=O)(=O)c2nnn3c2nc(N2CCN(CC)CC2)c2sccc23)cc1	inactive
Oc1ccc(CNc2ccccc2O)cc1	20 µM (active)
O=C(O)CCC(=O)N(Cc1cccs1)Cc1cccs1	inactive
CCOc1ccc(-c2cc(C)n3nc(C(=O)Nc4ccc(C)c(C)c4)cc3n2)cc1	inactive
CSc1nn(Cc2cccc(C)c2)c(N)c1S(=O)(=O)c1ccccc1	inactive

SMILES	Potency
CCOc1ccccc1C(=O)NCc1ccc2c(c1)CCN2C(=O)c1ccc(F)cc1	inactive
C=Cc1ccc(Cn2c(C(=O)OC)cc3sc(C)cc32)cc1	inactive
COC(=O)c1ccccc1NC(=O)Cc1ccccc1OC	inactive
COCCCNC(=O)Cc1ccc(-n2c(C)nc3cccnc32)cc1	inactive
Cc1c(C(=O)N(C)C)sc2c1c(=O)n(-c1ccc(F)cc1)c(=O)n2CC(=O)N(C)c1ccccc1	inactive
CCOc1ccc(CCNC(=O)c2csc3c2CCCCC3)cc1	inactive
N#CC1=C(N)Oc2c(sc3ccccc23)C1c1ccco1 (centres undefined)	31.6 µM (active)
CCCN1CCN(CCCNC(=O)c2ccc3nc(Cc4ccccc4)oc3c2)CC1	inactive
COc1ccc(C)cc1NC(=S)N1CCOCC1	17.8 µM (active)
Cc1ccc(C)n1NC(=O)c1ccc([N+](=O)[O-])cc1	inactive
COCCCNC(=O)C1CC(=O)N(CCc2ccc(F)cc2)C1 (centres undefined)	inactive
Cc1cc2c(cc3c(SCc4nc(-c5ccccc5)oc4C)nnc(C)n32)o1	inactive
CN(c1ccccc1)S(=O)(=O)c1ccc(Cl)c(C(=O)OCC(=O)N2CCOCC2)c1	inactive
O=C(Nc1cccc(-c2nc3ccccc3o2)c1)c1cccc(Br)c1	inactive
Cc1ccc(C(=O)N/N=C\c2cc(Br)c(Br)o2)cn1	22.4 µM (active)
CC(=O)Oc1cc2c(C(=O)NCCN3CCOCC3)c(C)oc2c2ccccc12	25.1 µM (active)
O=C(O)CCCC(=O)N1N=C(c2ccco2)CC1c1ccco1 (centres undefined)	inactive
O=C(NNC(=O)c1ccco1)Nc1ccccc1	inactive
COc1cccc(N2C(=O)C3CCCN3C2c2ccc(F)cc2)c1 (centres undefined)	inactive
CCOC(=O)c1cc2c(=O)n3ccccc3nc2n(Cc2ccco2)c1=NC(=O)c1ccc(F)cc1	inactive
COc1cc2[nH]c(=O)n(Cc3ccc(C(=O)NCc4ccc(C)cc4)cc3)c(=O)c2cc1OC	inactive
Cc1ccc(/C=C(\C#N)C(=O)Nc2cc(C)ccc2C)cc1	inactive
O=C(O)c1ccc(CSc2nc3cccnc3n2Cc2cccc(F)c2)cc1	inactive
NC(=O)CC[C@@H]1NC(=O)[C@@H]2CCCN2C(=O)c2cc([N+](=O)[O-])cc(F)c2NCCC[C@@H](C(N)=O)NC1=O	44.7 µM (active)

From PubChem BioAssay AID485364 (National Center for Advancing Translational Sciences (NCATS), 2010)
